Here are results for 95 compounds from PubChem BioAssay AID1529 (NMMLSC, 2009).

The whole screen tested about 290,000 compounds, of which about 4,200 (1.4%) were called active.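 How the source made its calls: active means binding response more than 3 SD above or below the average of its plate-row segment, actives on both sides; inconclusive means wells at one plate position flagged as instrument error; inactive means the rest.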 Many of the other results were omitted from the sample, so actives are more common in it than they were.

Sequence of Mitogen-activated protein kinase kinase kinase 3 (Homo sapiens) (Q99759 whole entry, looked up): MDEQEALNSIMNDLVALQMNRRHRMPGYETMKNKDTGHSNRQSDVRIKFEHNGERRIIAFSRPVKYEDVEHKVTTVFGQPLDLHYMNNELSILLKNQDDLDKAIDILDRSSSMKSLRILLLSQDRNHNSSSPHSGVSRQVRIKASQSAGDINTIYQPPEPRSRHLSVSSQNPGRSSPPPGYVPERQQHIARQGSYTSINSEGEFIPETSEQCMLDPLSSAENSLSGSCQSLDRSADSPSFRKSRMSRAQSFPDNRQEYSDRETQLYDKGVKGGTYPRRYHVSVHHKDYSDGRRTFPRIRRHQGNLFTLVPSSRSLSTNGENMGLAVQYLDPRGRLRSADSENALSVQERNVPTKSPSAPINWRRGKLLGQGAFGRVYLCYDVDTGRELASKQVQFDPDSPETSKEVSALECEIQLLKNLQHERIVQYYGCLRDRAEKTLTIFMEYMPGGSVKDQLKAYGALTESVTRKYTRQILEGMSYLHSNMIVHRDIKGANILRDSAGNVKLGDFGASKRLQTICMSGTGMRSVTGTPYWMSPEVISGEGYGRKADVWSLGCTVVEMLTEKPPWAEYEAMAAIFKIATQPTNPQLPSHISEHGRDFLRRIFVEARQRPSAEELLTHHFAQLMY

This assay has as its target Mitogen-activated protein kinase kinase kinase 3 (Homo sapiens) (UniProt Q99759). Put plainly: compounds raising or lowering MEK5 association with MEKK3 PB1 – biochemical, wildtype MEKK3, multiplex bead flow cytometry, Alexa488-MEK5, primary screen (AID 1529).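 Further: Alexa488 bead fluorescence after subtracting the streptavidin-only scavenger bead signal.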 The note with it: bead-based flow cytometry, Alexa488-MEK5 binding to MEKK3; at 10 µM; actives lie on both sides; 0 = blocked by unlabeled MEK5, 100 = vehicle. (Flow cytometry measures light scatter and fluorescence of single cells or particles in a stream.)
For `C=CCSc1nnc2c(n1)-c1cccc3cccc-2c13`, the binding response (% of control) is 104% (inactive).
Under `O=C(O)/C=C\C(=O)Nc1ccc(OCc2ccccc2)cc1` stands 130% (active); under `CN(C)CCOCCOc1ccc(Cl)c2ccccc12`, 78% (inactive).
As to `Cc1ccccc1OCC(=O)Nc1ccc(S(=O)(=O)N2CCOCC2)cc1`, the binding response (% of control) was 95% (inactive).
Under `O=C(Cn1cnc([N+](=O)[O-])n1)NCCc1ccccc1` stands 102% (inactive).
Consider `Cc1ccc(C(=O)N2CCN(C(=O)N3CCOCC3)CC2)cc1`, for which the binding response (% of control) was 107% (inactive).
On to `CC(=O)c1c(C)oc2ccc(NS(=O)(=O)c3ccc(C(=O)O)cc3)cc12`, for which the binding response (% of control) was 99% (inactive).
For the compound `COc1ccccc1N=C(C)C1=C(O)COC1=O`, the binding response (% of control) was 81% [inhibitor] (active).
Take `CCOC(=O)CSc1nnc(CNc2nc(-c3ccccc3)cs2)n1C`: the binding response (% of control) is 92% (inactive).
Consider `COc1ccc(CCNS(=O)(=O)c2cccc([N+](=O)[O-])c2)cc1`, for which the binding response (% of control) is 111% (inactive).
Under `C/C=C/c1ccc(OCCCCN2CCC(C)CC2)c(OC)c1` stands 69% [inhibitor] (active).
On to `O=C1CC(N2CCN(c3ccc(F)cc3)CC2)C(=O)N1c1ccccc1` (stereo not given), for which the binding response (% of control) was 100% (inactive).
In the case of `CCOc1ccccc1NC(=O)COc1ccc(S(=O)(=O)N2CCCC2)cc1` it was 98% (inactive); in that of `COC(=O)c1ccccc1NC(=O)C1(S(=O)(=O)c2ccc(Cl)cc2)CC1`, 102% (inactive); in that of `COc1cc(-c2nc(-c3ccncc3)no2)cc(OC)c1OC`, 1% [inhibitor] (active).
In the case of `COc1ccc2nc(Nc3nc(-c4ccncc4)cs3)sc2c1` it was 104% (inactive); in that of `CC(C)Nc1nnc(SCC(=O)/C=C2\N(C)c3ccccc3C2(C)C)s1`, 101% (inactive).
Under `Cc1ccc(CNC(=O)C2CCCN2S(=O)(=O)c2ccc3c(c2)C(C)(C)C(=O)N3C)cc1` (stereo not given) stands 104% (inactive).
With `Cc1ccc(-c2ccc(/C=C(\C#N)C(N)=S)o2)c([N+](=O)[O-])c1`, the binding response (% of control) is 100% (inactive).
Under `C[C@H]1CC[C@]2(O[C@@H](CCO)C[C@@H](O)[C@@H]2O)O1` stands 96% (inactive); under `COc1cccc(OCC(=O)NNC(=O)c2cnccn2)c1`, 2% [inhibitor] (active).
As for `CCOC(=O)N1CCN(C(=O)c2cn(C)c3ccc(S(=O)(=O)N(CC)CC)cc3c2=O)CC1`, the binding response (% of control) was 98% (inactive).
In the case of `CCn1cc(CN2CCN(CC(C)(C)C)C(CCO)C2)c2ccccc21` (stereo not given) it was 107% (inactive); in that of `N#Cc1ccc(CSc2ncccn2)cc1`, 101% (inactive).
Under `O=C(Nc1cccc2ncccc12)c1ccc(-c2ccc(Cl)cc2Cl)o1` stands 102% (inactive); under `O=C(c1ccc(Br)o1)N(c1ccccn1)C1CCCCC1`, 131% (active).
In the case of `C/C(=N\Nc1ncc(Cl)cc1Cl)c1ccc(S(=O)(=O)NCc2ccco2)cc1` it was 108% (inactive); in that of `COc1ccc(CNC(=O)C2(CC3CC(c4ccccc4)=NO3)CCN(C(=O)c3cccc(O)c3)CC2)cc1` (stereo not given), 99% (inactive).
As for `Cc1[nH][nH]c(=O)c1C(c1ccc(-c2ccc(Cl)cc2)o1)c1c(C)[nH][nH]c1=O`, the binding response (% of control) was 95% (inactive).
For `Cc1ccc(N2C(=O)CC(N3CCSCC3)C2=O)c(C)c1` (stereo not given), the binding response (% of control) was 55% [inhibitor] (active).
For the compound `COc1cccc(CC2(CO)CCCN(Cc3ccc(OC(F)F)cc3)C2)c1` (stereo not given), the binding response (% of control) was 109% (inactive).
In the case of `Cc1ccc2oc(C(=O)N3CCN(C)C[C@@H]3C(C)C)c(C)c2c1` it was 102% (inactive).
In the case of `CCC1Oc2ccccc2N(CC(=O)NCCCN2CCN(CC)CC2)C1=O` (stereo not given) it was 105% (inactive); in that of `O=C(N/N=C/c1ccc(OCc2ccccc2)cc1)c1ccc(O)cc1`, 119% (inactive).
Under `CC1(C)CC[C@]2(C(=O)O)CC[C@]3(C)C(=CCC4[C@@]5(C)CC[C@H](O)C(C)(C)C5[C@H](O)C[C@]43C)[C@@H]2C1` (stereo not given in full) stands 101% (inactive); under `O=C(CN(C(=O)c1nsc(Cl)c1Cl)c1cccc(F)c1)NC1CCCC1`, 99% (inactive).
With `NC(=O)COC(=O)c1ccc2c(c1)C(=O)N(Cc1ccco1)C2=O`, the binding response (% of control) was 99% (inactive).
For the compound `CC(c1cccnc1)N(CCN(C)C)C(=O)Nc1ccc(Cl)c(Cl)c1` (stereo not given), the binding response (% of control) was 96% (inactive).
Under `CCOc1ccc(C(=O)Nc2ccc(CN3CCOCC3)cc2)cc1Cl` stands 103% (inactive); under `COc1ccc(Cl)cc1NC(=O)C(C)N1CCc2ccccc21` (stereo not given), 100% (inactive).
In the case of `Cc1c(C#N)c2ncn(CC#N)c(=O)c2n1-c1ccccc1`, the binding response (% of control) was 122% (active).
With `Cc1ccc(SCC(=O)Nc2ncc(C)s2)cc1`, the binding response (% of control) was 100% (inactive).
Under `COc1cc2c(C(=O)N(C)c3cc(Cl)ccc3OC)cn(C)c(=O)c2cc1OC` stands 102% (inactive).
In the case of `CCOC(=O)C(NS(=O)(=O)c1ccc(C)cc1)(C(F)(F)F)P(=O)(OCC(C)C)OCC(C)C` (stereo not given) it was 140% (active).
Under `O=C(NCCCN1CCCCCC1)c1ccc(N2CCCC2=O)cc1` stands 108% (inactive); under `CCn1c(SCC(=O)NC2=NCCS2)nnc1C(C)NC(=O)c1ccccc1F` (stereo not given), 95% (inactive); under `COc1ccc(CN2CC[C@H]3C=CC[C@@H](C(=O)N4CCOCC4)[C@H]3C2=O)cc1OC`, 98% (inactive).
As to `C=CCOc1cccc(C2NC(=O)c3ccccc3O2)c1` (stereo not given), the binding response (% of control) was 91% (inactive).
Under `COc1ccccc1CCNS(=O)(=O)c1cn(C)nc1C` stands 104% (inactive); under `CC(CN1CCOCC1)OC(=O)c1ccc(C(C)(C)C)cc1` (stereo not given), 106% (inactive); under `CCc1nnc(NC(=O)c2sc3nc(C)cc(COC)c3c2N)s1`, 46% [inhibitor] (active).
In the case of `C=CCn1c(C(C)NC(=O)CC)nc2ccccc21` (stereo not given) it was 94% (inactive); in that of `O=C(CC(c1ccccc1)c1ccccc1)NCC(O)c1ccc([N+](=O)[O-])cc1` (stereo not given), 101% (inactive); in that of `COc1cccc(NC(=O)CN(C)C(=O)/C=C/c2cc(OC)ccc2OC)c1`, 151% (active).
In the case of `COC(=O)c1cc(NC(=O)c2ccco2)ccc1N1CCOCC1` it was 95% (inactive); in that of `Cc1cc(S(=O)(=O)NCC(C)C)ccc1OCC(=O)NC1CC1`, 102% (inactive).
In the case of `Cc1cccc(CSc2nnc(C)c(=O)n2N)c1`, the binding response (% of control) is 128% (active).
Regarding `O=C(Nc1cccc2ncccc12)C(Cl)(Cl)Cl`, the binding response (% of control) was 101% (inactive).
As for `COc1ccc(C(=O)NCc2nnc(SCC(=O)Nc3cccc(OC)c3)o2)cc1`, the binding response (% of control) is 102% (inactive).
In the case of `C/C(=N\NC(=O)CNc1cccc2ccccc12)c1ccc(Br)s1` it was 103% (inactive); in that of `O=C(c1cnn(-c2ccc(Cl)cc2)c1)c1ccccc1O`, 129% (active); in that of `COCCNC(=O)CCCn1c(=O)c2ccccc2n(Cc2cccc([N+](=O)[O-])c2)c1=O`, 101% (inactive).
Turning to `COc1ccc(N2CCN(Cc3nnc(-c4ccccc4)o3)CC2)cc1`, the binding response (% of control) was 139% (active).
As for `COc1ccc(N(CC(=O)N2CCCCCC2)S(=O)(=O)c2ccccc2)cc1`, the binding response (% of control) was 102% (inactive).
Under `CO/N=C(\N)c1ccc([N+](=O)[O-])cc1` stands 98% (inactive).
With `CC1(c2nnc(-c3ccncc3)o2)CC(c2cccnc2)=NO1` (stereo not given), the binding response (% of control) was 101% (inactive).
Under `CCCC(=O)N1c2ccccc2NC2=C(C(=O)CCC2)C1c1ccc(F)cc1` (stereo not given) stands 100% (inactive); under `COc1ccc(/C=C2\SC(=O)N(CCC(=O)NCCCn3ccnc3)C2=O)cc1`, 100% (inactive).
As for `CCOC(=O)c1ccc(Nc2cc3ccccc3c(=O)[nH]2)cc1`, the binding response (% of control) was 100% (inactive).
`CS(=O)(=O)N1CCN(CC(=O)NC2CCCC2)CC1`: the binding response (% of control) is 99% (inactive).
In the case of `CCOc1ccc(NC(=O)Nc2ccc(N(C)C(C)=O)cc2)cc1` it was 101% (inactive); in that of `CC(C)C(=O)N1c2ccccc2NC2=C(C(=O)CCC2)C1c1ccc(N(C)C)cc1` (stereo not given), 129% (active); in that of `COC(=O)c1cccc(N(C(=O)CNC(=O)c2cccs2)C(C(=O)NCC2CCCO2)c2ccc(OC)c(OC)c2)c1` (stereo not given), 100% (inactive).
`COC(C[C@@H]1O[C@@H]1C(=O)[C@H](C)OCc1ccccc1)OC`: the binding response (% of control) was 98% (inactive).
As for `O=C(OCc1cc2ccccc2[nH]c1=O)c1cccnc1`, the binding response (% of control) was 109% (inactive).
Under `COc1ccc(CCn2c(NCCCN3CCOCC3)nc3c2c(=O)[nH]c(=O)n3C)cc1` stands 101% (inactive); under `Cc1ccc(CN(C)Cc2cc(=O)oc3cc(C)c(Cl)cc23)cc1`, 109% (inactive).
In the case of `CCOc1ccccc1NC(=O)C1CCCN(S(=O)(=O)c2ccccc2)C1` (stereo not given) it was 100% (inactive).
Under `CC1(C)Cc2cccc(OCC(=O)N3CCN(c4ccc([N+](=O)[O-])cc4)CC3)c2O1` stands 59% [inhibitor] (active); under `COc1ccc(CNC(=O)[C@@H]2CC=C[C@@H]3CCN(C4CC4)C(=O)[C@@H]32)cc1`, 101% (inactive); under `CN(C)CCCN(C(=O)COc1ccccc1)c1nc2c(Cl)cccc2s1`, 35% [inhibitor] (active).
Take `CCOc1ccc(CN2CCNC(=O)C2CC(=O)NCCCC2CCCC2)cc1` (stereo not given): the binding response (% of control) is 102% (inactive).
Under `COc1ccc2nc(Nc3nc4cc5c(cc4s3)OCCO5)sc2c1` stands 137% (active); under `O=C(NCc1ccccn1)C1CCN(S(=O)(=O)c2ccc(Br)cc2)CC1`, 103% (inactive).
In the case of `CCc1nnc(SCc2cccc(F)c2)nc1CC` it was 101% (inactive); in that of `CCOC(=O)c1cc(S(=O)(=O)NCCc2ccc(OC)c(OC)c2)cn1C`, 100% (inactive); in that of `COc1cc(CC(=O)N/N=C/c2ccccc2)c([N+](=O)[O-])cc1OC`, 134% (active).
Under `COc1ccc(C(C(=O)NC(C)(C)C)N(Cc2ccc(F)cc2)C(=O)CCC(=O)Nc2cc(C)on2)cc1` (stereo not given) stands 100% (inactive).
In the case of `COc1ccc(Cl)cc1-n1c(C)cc(C(=O)OCC(=O)N2CC(=O)Nc3ccccc32)c1C`, the binding response (% of control) is 105% (inactive).
As to `Cn1nnnc1NCc1ccc(Cl)c(Cl)c1`, the binding response (% of control) is 105% (inactive).
Turning to `COc1ccccc1N1CCN(CCCCOc2ccc(F)cc2)CC1`, the binding response (% of control) is 124% (active).
In the case of `C=CCN(CC=C)S(=O)(=O)c1ccc(C(=O)Nc2nc3c(s2)CCc2ccccc2-3)cc1` it was 100% (inactive); in that of `CCc1ccnc(NC(=O)Nc2ccc(OCc3ccccc3)cc2)c1`, 104% (inactive); in that of `C=C(C)C1CC=C(C)/C(=N/NC(=O)CCCNc2cccc(C)c2)C1` (stereo not given), 97% (inactive).
Under `COC(=O)c1c(C)cc(O)c(C)c1O` stands 102% (inactive).
